# A number with no mark means an inactive call.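 The calls were made as follows: active = log2 fold change beyond 2 SD from the library mean after excluding viability outliers; inactive = within 2 SD.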
# Molecular target: PARP1 L713F-nLuc biosensor (HCT116) (UniProt P09874)
# Assay: PARP1 L713F-nLuc/akaLuc ratio relative to DMSO control (biosensor stabilization) (fold change); higher = more PARP1 biosensor stabilization (target engagement / stabilizer), active = hit call of the paper
# Conditions: stock concentration (mM; final µM = stock mM x 1): 10; 24 h
# Chain of PARP1 L713F-nLuc biosensor (HCT116) (P09874 whole entry L713F, looked up): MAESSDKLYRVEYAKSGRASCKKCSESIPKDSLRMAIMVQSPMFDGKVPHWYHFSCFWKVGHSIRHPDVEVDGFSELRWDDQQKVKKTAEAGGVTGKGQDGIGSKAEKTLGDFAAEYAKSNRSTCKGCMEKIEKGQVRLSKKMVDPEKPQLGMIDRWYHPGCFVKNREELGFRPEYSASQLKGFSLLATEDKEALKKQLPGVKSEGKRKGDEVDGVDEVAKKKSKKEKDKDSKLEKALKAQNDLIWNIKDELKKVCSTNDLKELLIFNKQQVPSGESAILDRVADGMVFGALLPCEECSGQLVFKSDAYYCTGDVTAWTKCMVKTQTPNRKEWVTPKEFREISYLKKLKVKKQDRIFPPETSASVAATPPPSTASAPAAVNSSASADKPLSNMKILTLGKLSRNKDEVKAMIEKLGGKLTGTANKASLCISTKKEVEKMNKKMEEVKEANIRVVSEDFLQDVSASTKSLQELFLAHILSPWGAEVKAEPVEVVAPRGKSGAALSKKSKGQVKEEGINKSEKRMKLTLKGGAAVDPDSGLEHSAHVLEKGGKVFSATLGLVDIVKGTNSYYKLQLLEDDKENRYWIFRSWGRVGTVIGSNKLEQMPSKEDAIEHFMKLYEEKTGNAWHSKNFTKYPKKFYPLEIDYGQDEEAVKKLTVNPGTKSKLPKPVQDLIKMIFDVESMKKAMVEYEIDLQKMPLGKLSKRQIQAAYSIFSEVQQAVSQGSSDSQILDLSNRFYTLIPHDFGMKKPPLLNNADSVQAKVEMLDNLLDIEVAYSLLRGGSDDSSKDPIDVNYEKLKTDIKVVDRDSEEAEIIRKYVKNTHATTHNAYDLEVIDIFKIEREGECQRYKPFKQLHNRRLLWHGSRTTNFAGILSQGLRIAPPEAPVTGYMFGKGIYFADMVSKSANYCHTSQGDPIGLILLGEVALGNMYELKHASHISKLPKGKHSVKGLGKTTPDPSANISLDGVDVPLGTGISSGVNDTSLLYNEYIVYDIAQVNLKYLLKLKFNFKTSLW
row,Compound,PARP1 L713F-nLuc/akaLuc ratio
1,Cc1nn(C)cc1-c1nc2c(N3CCN(Cc4ccc(Cl)cc4)CC3)c(Cl)cnc2[nH]1,0.979
2,CCCCCC1CC1CC1CC1CCCCCCCC(=O)O (stereo not drawn),1.14
3,CN(c1ccccc1)c1ccc2c(c1)CCC[C@H]2CNc1cnccc1C(=O)O,0.387
4,Cc1cc(Nc2nc(N[C@@H](C)c3ncc(F)cn3)ncc2Cl)[nH]n1,0.882
5,CC(C)Oc1ccc(-c2c[nH]cc2CN(C)CCN)cc1,1.38
6,Cc1[nH]n(-c2ccccc2)c(=O)c1N=Nc1ccc(N2CCOCC2)cc1,1.04
7,O=S(=O)(c1cccc2cnccc12)N1CCNCC1,0.882
8,N#Cc1c[nH]c2ccc(-c3ccc(-c4c(O)cccc4O)cc3)cc12,0.933
